Values joined by “and” are separate entries in the source; they are usually repeats but may differ in a detail not shown here. Identical values can stand only once. Values without a mark were called inactive. Inconclusive results are not listed. Active and inactive are the calls of the source. Unless noted, calls follow the shape of the dose curve; as a rule, active = well fitted curve in the direction sought with a large enough effect; inconclusive = small, poorly fitted or top-dose-only effect, or another doubt; inactive = no such curve, though single readings can be large; an effect the other way counts as inactive or inconclusive.

13 molecules from PubChem BioAssay (NCATS) can be followed below.

One test concerns UISO. In words: qHTS assay to identify novel small-molecules to repurpose for Merkel cell carcinoma treatment (AID 1296009). Also: nearly all actives have a fitted effect of over 60% in size. Also: potency is read from the fitted curve at half-maximal effect. The conditions noted are these: MCC and control cell lines, CellTiter-Glo viability, 72 h; series mostly up to 46 µM. The method, boiled down:
(§1)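 Cells were incubated with compound for 72 hr at 37 degree celsius before CellTiter-Glo addition. Luminescence was normalized with no-cell wells as full cytotoxicity and DMSO as baseline.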
For orientation: Quantitative high-throughput screening tests each substance at several concentrations.

The next test has as its system WaGa. The description is as above. The conditions noted are these: MCC and control cell lines, CellTiter-Glo viability, 72 h; series mostly up to 46 µM. The method, boiled down: as §1
(In general: In ATP-based viability assays light output follows the ATP content of the culture.)

A further test has as its system C33A. In words: Primary qHTS to identify gynecologic anti-cancer compounds using libraries of approved drugs and bioactive compounds (AID 1345084). Also: % is scaled to controls: 0 for no effect and ±100 for the full control effect; nearly all actives have a fitted effect of over 55% in size. The conditions noted are these: Gynecologic cancer cell panel viability, ATPlite luminescence, 48 h; series mostly up to 57.5 µM. The method, boiled down:
(§2)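 Five-concentration response, 48 h; readout is ATP-driven luciferase luminescence.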

In another test the test system is CAOV3. The description is as above. Particulars: Gynecologic cancer cell panel viability, ATPlite luminescence, 48 h; series mostly up to 57.5 µM. The method, boiled down:
as §2

Another test has as its system CASKI. The description is as above. The conditions noted are these: Gynecologic cancer cell panel viability, ATPlite luminescence, 48 h; series mostly up to 57.5 µM. The method in brief: as §2
Another test deals with Es-2. The test is described as above. The conditions noted are these: Gynecologic cancer cell panel viability, ATPlite luminescence, 48 h; series mostly up to 57.5 µM. The method in brief: as §2
A further test deals with HeLa. Described as above. The conditions noted are these: Gynecologic cancer cell panel viability, ATPlite luminescence, 48 h; series mostly up to 57.5 µM. The method in brief: as §2
The subject of another test is Hek293T. The test is described as above. Particulars: Gynecologic cancer cell panel viability, ATPlite luminescence, 48 h, control line for the selectivity index; series mostly up to 57.5 µM. The method, boiled down: as §2
Another test deals with JEG-3. Described as above. The conditions noted are these: Gynecologic cancer cell panel viability, ATPlite luminescence, 48 h; series mostly up to 57.5 µM. The method in brief:
as §2

The test system of another test is OV90. The test is described as above. The conditions noted are these: Gynecologic cancer cell panel viability, ATPlite luminescence, 48 h; series mostly up to 57.5 µM. The method in brief: as §2
A further test concerns PA-1. The test is described as above. The conditions noted are these: Gynecologic cancer cell panel viability, ATPlite luminescence, 48 h; series mostly up to 57.5 µM. The method, boiled down:
as §2

The next test relates to SKOV3. The test is described as above. Particulars: Gynecologic cancer cell panel viability, ATPlite luminescence, 48 h; series mostly up to 57.5 µM. The method, boiled down:
as §2

Another test has as its system Tov-21-G. Described as above. Particulars: Gynecologic cancer cell panel viability, ATPlite luminescence, 48 h; series mostly up to 57.5 µM. The method, boiled down:
as §2

The next test has as its system Tov112D. The test is described as above. Particulars: Gynecologic cancer cell panel viability, ATPlite luminescence, 48 h; series mostly up to 57.5 µM. The method, boiled down: as §2
The next test deals with astro. In words: Drug repurposing screens with cells derived from glioblastoma tumor samples (AID 1345199). Also: % is scaled to controls: 0 for no effect and ±100 for the full control effect; nearly all actives have a fitted effect of over 40% in size. Particulars: viability, ATP luminescence, 48 h; series mostly up to 45.9 µM. The method, boiled down: (§3)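 Four patient lines of CD133+ GBM neurospheres were screened at several concentrations; hits were retested in those lines plus three slower-growing GBM lines, using 48-hour treatment and ATP-based viability.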

Test in test [1]: as above
The conditions noted are these: GBM patient neurospheres viability, ATP luminescence, 48 h. The method in brief:
as §3

Test [2] can be described thus: qHTS assay to identify inhibitors of the type 1 interferon - major histocompatibility complex class I in skeletal muscle: Counter screen cell viability and HiBit confirmation (AID 1347412). Also: % is scaled to controls: 0 for no effect and ±100 for the full control effect; nearly all actives have a fitted effect of over 60% in size. The conditions noted are these: iHSKM muscle cells + IFN-b, HiBiT or CellTiter-Glo, 24 h; Potency: HiBiT; Viability, at 45.9 µM (top of the series). The method, boiled down:
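CRISPR HLA-B*08:01-HiBit immortalized human myoblasts (C25cl48) stimulated with 4 ng/ml IFN-beta and compounds (12-point 1:3, top 46 uM final) for 24 h at 37 C. Duplicate plates read by HiBit lytic luminescence or CellTiter Glo ATP.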

Test [3] addresses Nuclear receptor subfamily 1 group I member 2 (Rattus norvegicus) (UniProt Q9R1A7). In words: qHTS assay for small molecule activators of the rat pregnane X receptor (rPXR) signaling pathway (AID 651751; call rule not given here; also: 0% is about no effect). The conditions noted are these: rPXR reporter cells, luciferase (One-Glo), 24 h.
Test [4] in a line: qHTS assay for small molecule activators of the human pregnane X receptor (PXR) signaling pathway (AID 720659; call rule not given here; also: 0% is about no effect).
The mark [5] stands for this setting: at 45.9 µM (top of the series), tumour line D.
[6] abbreviates: at 46 µM (top of the series), tumour line A.
Where [7] appears, read: at 46.1 µM (top of the series), tumour line C.

Sequence of Nuclear receptor subfamily 1 group I member 2 (Rattus norvegicus) (Q9R1A7 whole entry, looked up): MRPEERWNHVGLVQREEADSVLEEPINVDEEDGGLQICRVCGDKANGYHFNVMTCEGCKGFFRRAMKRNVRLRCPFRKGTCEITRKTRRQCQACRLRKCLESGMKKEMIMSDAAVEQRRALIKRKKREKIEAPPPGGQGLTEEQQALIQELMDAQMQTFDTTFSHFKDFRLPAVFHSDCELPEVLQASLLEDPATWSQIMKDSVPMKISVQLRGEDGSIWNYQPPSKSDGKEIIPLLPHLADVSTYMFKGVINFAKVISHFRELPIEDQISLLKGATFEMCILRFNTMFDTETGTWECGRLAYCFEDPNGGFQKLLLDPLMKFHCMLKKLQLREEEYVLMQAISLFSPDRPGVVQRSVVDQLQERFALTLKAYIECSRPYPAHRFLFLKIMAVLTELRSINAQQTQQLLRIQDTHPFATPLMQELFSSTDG

In the case of `NC(=O)c1ccc(I)c([N+](=O)[O-])c1`, the Potency entry in the test with UISO and with WaGa was “inactive” throughout.

On to `NCCCC(N)(C(=O)O)C(F)F` (centres undefined), for which the Potency result in the test on UISO, in the test with WaGa, in the test with C33A, in the test with CAOV3, in the test on CASKI and with Es-2 was “inactive” each time. In addition, the Potency result in the test on HeLa, in the test with Hek293T, in the test with JEG-3, in the test on OV90, in the test on PA-1 and in the test on SKOV3 was “inactive” each time. Moreover, the Potency entry in the test on Tov-21-G, with Tov112D and in the test with astro was “inactive” throughout.

For the molecule `NC(=O)c1ccc(-c2nc(-c3ccc4c(c3)OCCO4)c(-c3ccccn3)[nH]2)cc1`, the Potency result with UISO and in the test on WaGa was “inactive” throughout.

On to `NNCCc1ccccc1`, for which the Potency result in the test with UISO, in the test with WaGa, in the test on C33A, in the test with CAOV3, in the test on CASKI and in the test on Es-2 was “inactive” each time. The Potency result in the test on HeLa, with Hek293T, with JEG-3, in the test with OV90, in the test with PA-1 and in the test with SKOV3 was “inactive” throughout. The Potency result with Tov-21-G, in the test on Tov112D and in the test with astro was “inactive” in each case. For the same molecule, the activity, negative = cell killing was -0.565% in test [1] (at 20 µM (top of the series), tumour line C) and -10.9% in test [1] (at 21.2 µM (top of the series), tumour line B).

On to `Cc1cc(C=c2sc3nc4ccccc4n3c2=O)c(C)n1-c1ccccc1`, for which the Potency result in the test on UISO and with WaGa was “inactive” each time.

`COc1ccc(CC2=NN3C([C@@H](CCc4ccccc4)[C@@H](C)O)=NC(C)C3C(=O)N2)cc1OC` (some centres undefined): the Potency entry in the test on UISO and in the test on WaGa was “inactive” throughout.

Take `OC(CN1CCC(Cc2ccc(F)cc2)CC1)c1ccc(Cl)cc1` (centres undefined): the Potency result with UISO, with WaGa, in the test with C33A, in the test with CAOV3, in the test on CASKI and with Es-2 was “inactive” in each case. Further, the Potency entry in the test with HeLa, in the test on Hek293T, in the test on JEG-3, in the test on OV90, in the test with PA-1 and in the test with SKOV3 was “inactive” each time. Further, the Potency entry in the test on Tov-21-G, in the test with Tov112D and with astro was “inactive” throughout.

For `CCOc1cc(N2CCC(O)CC2)ccc1Nc1ncc2c(n1)N(C)c1ccccc1C(=O)N2C`, the results for the Potency in the test on UISO and in the test with WaGa were 11.8 µM (active) and 3.72 µM (active), respectively.

As for `Fc1ccc(Cl)cc1-c1nc(Nc2ccncc2)c2nccnc2n1`, the Potency entry in the test with UISO and in the test on WaGa was “inactive” each time.

Regarding `CC(C)OC(=O)C1=CN(C(=O)c2ccc(F)c(F)c2)CC(C)(C)c2c1[nH]c1ccccc21`, the Potency result with UISO, in the test on WaGa, in the test with C33A, in the test with CAOV3, with CASKI and in the test on Es-2 was “inactive” throughout. Besides, the Potency result in the test with HeLa, in the test on Hek293T, in the test with JEG-3, in the test with OV90, in the test with PA-1 and in the test with SKOV3 was “inactive” in each case. Besides, the Potency entry with Tov-21-G and with Tov112D was “inactive” each time.

`CC[C@@H](C)[C@H](NC(=O)[C@H](CC1CCCCC1)NC(=O)c1ccno1)C(=O)N1CCC2(CCc3ccccc32)CC1`: the Potency result with UISO, with WaGa, with C33A, with CAOV3, in the test with CASKI and with Es-2 was “inactive” each time. Moreover, the Potency entry in the test on HeLa, in the test on Hek293T, in the test on JEG-3, with OV90, in the test with PA-1 and in the test with SKOV3 was “inactive” each time. Besides, the Potency result (in the test with Tov-21-G; in the test on Tov112D; in test [2]) was “inactive” throughout.

With `CC(=O)Oc1ccccc1C(=O)O`, the Potency result in the test with UISO, with WaGa, in the test on C33A, with CAOV3, in the test on CASKI and in the test on Es-2 was “inactive” throughout. For the same molecule, the Potency entry in the test with HeLa, in the test on Hek293T, in the test on JEG-3, with OV90, in the test with PA-1 and with SKOV3 was “inactive” in each case. In addition, the Potency result in the test with Tov-21-G, in the test with Tov112D and in the test with astro was “inactive” in each case. For the same molecule, the activity, negative = cell killing in test [1] (setting [5]) is -4.86%; in test [1] (setting [6]) it was -15.2%; in [1] (setting [7]), -19.2%. Besides, in [3], the max response is -0.967% and 1.6% and -0.848%. Further, in test [4], the call was inactive.

As to `NC(=O)c1cnccn1`, the Potency entry in the test on UISO, with WaGa, with C33A, in the test with CAOV3, in the test with CASKI and with Es-2 was “inactive” throughout. For the same molecule, the Potency entry with HeLa, with Hek293T, with JEG-3, with OV90, in the test with PA-1 and in the test on SKOV3 was “inactive” in each case. The Potency result in the test on Tov-21-G, with Tov112D and in the test with astro was “inactive” each time. For the same molecule, the activity, negative = cell killing was -8.76% in test [1] (at 45.9 µM (top of the series), tumour line B); -23.3% in test [1] (setting [5]); -24.5% in [1] (setting [6]); -17% in [1] (setting [7]). In addition, in test [3], the max response was -0.614% and 3.04%. For the same molecule, the molecule was classed as inactive in [4].
